Assay [1] concerns the target Calcium and integrin-binding protein 1 (Homo sapiens) (UniProt Q99828). The assay is described as follows: Primary qHTS for Identification of Calcium Integrin Binding Protein 1 (CIB1) Competitor (AID 1508620).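 Also: GST tagged CIB1 binding a fluorescein labelled alphaIIb integrin peptide tracer; top concentration of the series differs between compounds; % is scaled to controls: 0 for no effect and ±100 for the full control effect.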 Conditions: CIB1-GST / FITC-alphaIIb peptide fluorescence polarization; series mostly up to 114 µM. In short, it runs like this:
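Fluorescence polarization competition: GST-tagged CIB1 (1 uM final) preincubated with compound 15 min at room temperature, then FITC-labelled alphaIIb peptide (100 nM final) added. After 15 min at room temperature, polarization read at Ex 480/Em 540.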
On the technique in general: Quantitative high-throughput screening tests each substance at several concentrations.

Assay [2] in a line: Primary qHTS for inhibitors of nuclear receptor binding SET domain protein 2 (NSD2) in an isogenic RCH-ACV NSD2 p.E1099K mutant (9B) (AID 1645876). Also: % is scaled to controls: 0 for no effect and ±100 for the full control effect; nearly all actives have a fitted effect of over 70% in size. Particulars: RCH-ACV (leukaemia line) NSD2 E1099K (9B) viability, CellTiter-Glo, 72 h; series mostly up to 44.9 µM.
For assay [3], the target named is Glutathione peroxidase 1 (Homo sapiens) (UniProt P07203). The assay is described as follows: Primary qHTS Assay for Inhibitors of Recombinant Selenoprotein Glutathione Peroxidase 1 (GPX1) (AID 1845191). Also: nearly all actives have a fitted effect of over 65% in size. Conditions: recombinant GPX1, GR-coupled NADPH fluorescence, 15 min; series mostly up to 48.8 µM. The procedure, abridged: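 GR-coupled assay: compounds preincubated 30 min at room temperature with GPX1, then reaction started with CHP; final 10 nM GPX1, 1 mM GSH, 0.5 mM CHP, 0.5 mM NADPH, 100 nM GR, 0.01% BSA, pH 7.5 Tris buffer. NADPH fluorescence (340/450 nm) read at 0 and 15 min.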

Assay [4] has as its target Phospholipid hydroperoxide glutathione peroxidase GPX4 (Homo sapiens) (UniProt P36969). The assay can be described thus: Primary qHTS Assay for Inhibitors of Recombinant Selenoprotein Glutathione Peroxidase 4 (GPX4) (AID 1845192). Also: nearly all actives have a fitted effect of over 65% in size. Particulars: recombinant GPX4, GR-coupled NADPH fluorescence, 15 min; series mostly up to 50 µM. In short, it runs like this:
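GR-coupled assay: recombinant GPX4 preincubated 30 min with compound at room temperature; final 200 nM GPX4, 1 mM GSH, 0.5 mM cumene hydroperoxide, 0.5 mM NADPH, 100 nM GR, 0.01% BSA, pH 7.5 Tris. NADPH fluorescence (340/450 nm) read at 0 and 15 min.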

Assay [5] concerns the target Luciferin 4-monooxygenase (Photinus pyralis) (UniProt P08659). The assay is described as follows: Primary firefly luciferase (FLuc) qHTS assay for identification of artifact compounds. (AID 1845220).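 Also: plate controls were DMSO vehicle for no effect and no enzyme for full effect; nearly all actives have a fitted effect of over 60% in size.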 Particulars: purified firefly luciferase, luminescence, 5 min; series mostly up to 54.1 µM. In short, it runs like this:
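Enzymatic FLuc inhibition assay: compounds pre-exposed to luciferin/ATP (10 uM each) for 15 min, then purified P. pyralis enzyme at 10 nM added. Read-out: luminescence at 5 min.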

Assay [6] can be described thus: Primary fluorescence-based thiol-reactive (MSTI) qHTS assay for identification of artifact compounds. (AID 1845221). Also: nearly all actives have a fitted effect of over 65% in size. Also: potency is read from the fitted curve at half-maximal effect. Conditions: MSTI thiol-reactivity probe, 1 h; series mostly up to 53.8 µM. The procedure, abridged: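 Compounds were incubated 1 h at room temperature in the dark with the MSTI probe (4 uM) in PBS pH 7.4, 2% DMSO. Signals were normalized between Acetyl-MSTI and MSTI.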

Assay [7] has as its system Nanoluciferase (engineered Oplophorus gracilirostris luciferase). The assay can be described thus: Primary Nanoluciferase (NLuc) qHTS assay for identification of artifact compounds. (AID 1845222).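 Also: NLuc secreted into diluted conditioned medium of S16 cells; 0% = DMSO and -100% = no enzyme.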 Conditions: NLuc-conditioned medium, Nano-Glo luminescence, 5 min; series mostly up to 54.1 µM. In short, it runs like this:
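S16 cell supernatant NLuc, 1:55; cpds qHTS; 15 min RT dark; Nano-Glo substrate 1:100, 5 min; luminescence; Hill fit of % inhibition.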

For another assay, the system named is CRL-7250. The assay is described as follows: Cytotoxic Profiling of Annotated Libraries Using Quantitative High-Throughput Screening (AID 1296008). Also: nearly all actives have a fitted effect of over 60% in size. As to max response: % is scaled to controls: 0 for no effect and ±100 for the full control effect. Particulars: Five cell lines viability, CellTiter-Glo ATP luminescence, 48-72 h; max response: stronger effect = lower value. The procedure, abridged: (§1)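 Cells exposed to compounds for 48 or 72 hr at 37 degrees Celsius. Viability read as ATP-coupled luminescence with CellTiter-Glo after 10 min at room temperature.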
For orientation: Cellular ATP, detected with luciferase, serves as a proxy for viable cell number.

Another assay has as its system HEK293. The description is as above. Particulars: Five cell lines viability, CellTiter-Glo ATP luminescence, 48-72 h; max response: stronger effect = lower value. In short, it runs like this: as §1
Another assay deals with HaCat. Described as above. Conditions: Five cell lines viability, CellTiter-Glo ATP luminescence, 48-72 h; max response: stronger effect = lower value. The procedure, abridged: as §1
A further assay has as its system NIH3T3. The assay is described as above. Conditions: Five cell lines viability, CellTiter-Glo ATP luminescence, 48-72 h; max response: stronger effect = lower value. The procedure, abridged: as §1
The subject of the next assay is C33A. The assay is described as follows: Primary qHTS to identify gynecologic anti-cancer compounds using libraries of approved drugs and bioactive compounds (AID 1345084). Also: % is scaled to controls: 0 for no effect and ±100 for the full control effect; nearly all actives have a fitted effect of over 55% in size. Conditions: Gynecologic cancer cell panel viability, ATPlite luminescence, 48 h; series mostly up to 57.5 µM. The procedure, abridged: (§2)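 Luminescence from the ATPlite ATP-monitoring reagent indicates viable cell number; lower signal means cytotoxicity. Cells received compound 16 h after seeding and were exposed for 48 h across five concentrations.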

In the next assay the test system is CASKI. The assay is described as above. Particulars: Gynecologic cancer cell panel viability, ATPlite luminescence, 48 h; series mostly up to 57.5 µM. The procedure, abridged:
as §2

In another assay the test system is Es-2. The assay is described as above. Particulars: Gynecologic cancer cell panel viability, ATPlite luminescence, 48 h; series mostly up to 57.5 µM. The procedure, abridged:
as §2

The test system of another assay is Hek293T. The assay is described as above. Conditions: Gynecologic cancer cell panel viability, ATPlite luminescence, 48 h, control line for the selectivity index; series mostly up to 57.5 µM. The procedure, abridged: as §2
The subject of the next assay is OV90. The assay is described as above. Particulars: Gynecologic cancer cell panel viability, ATPlite luminescence, 48 h; series mostly up to 57.5 µM. In short, it runs like this:
as §2

The next assay relates to PA-1. Described as above. Conditions: Gynecologic cancer cell panel viability, ATPlite luminescence, 48 h; series mostly up to 57.5 µM. In short, it runs like this:
as §2

Another assay has as its system Tov-21-G. The description is as above. Conditions: Gynecologic cancer cell panel viability, ATPlite luminescence, 48 h; series mostly up to 57.5 µM. The procedure, abridged: as §2
In another assay the test system is Tov112D. The description is as above. Particulars: Gynecologic cancer cell panel viability, ATPlite luminescence, 48 h; series mostly up to 57.5 µM. The procedure, abridged:
as §2

The subject of assay [8] is Zika virus NS2B-NS3 protease (linked construct). The assay is described as follows: Primary screen NINDS Rhodamine qHTS for Zika virus inhibitors (AID 1347160). Also: nearly all actives have a fitted effect of over 55% in size. Conditions: purified NS2B-NS3 protease, Rhodamine110 substrate fluorescence; series mostly up to 57.1 µM. In short, it runs like this: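 Purified NS2B-NS3 protease with the NS2B hydrophilic domain joined by a flexible linker (25 nM) in 10 mM Tris-HCl pH 8.0, 0.01% Tween 20, preincubated 15 min at RT with compound; Rhodamine110 peptide substrate 1.5 µM; fluorescence change over 15 min; 4-parameter Hill fit.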

Each structure is given as a SMILES string. Values without a mark were called inactive. Inconclusive results are not listed. Activity calls are given as the source filed them. Calls follow the shape of the dose curve; as a rule, active = well fitted curve in the direction sought with a large enough effect; inconclusive = small, poorly fitted or top-dose-only effect, or another doubt; inactive = no such curve, though single readings can be large; an effect the other way counts as inactive or inconclusive.

Chain of Phospholipid hydroperoxide glutathione peroxidase GPX4 (Homo sapiens) (P36969 whole entry, looked up): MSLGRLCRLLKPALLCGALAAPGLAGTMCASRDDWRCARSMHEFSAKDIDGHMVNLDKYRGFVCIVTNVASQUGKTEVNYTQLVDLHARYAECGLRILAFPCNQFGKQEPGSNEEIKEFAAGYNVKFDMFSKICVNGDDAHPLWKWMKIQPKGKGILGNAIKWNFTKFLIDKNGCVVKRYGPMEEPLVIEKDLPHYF
Chain of Glutathione peroxidase 1 (Homo sapiens) (P07203 whole entry, looked up): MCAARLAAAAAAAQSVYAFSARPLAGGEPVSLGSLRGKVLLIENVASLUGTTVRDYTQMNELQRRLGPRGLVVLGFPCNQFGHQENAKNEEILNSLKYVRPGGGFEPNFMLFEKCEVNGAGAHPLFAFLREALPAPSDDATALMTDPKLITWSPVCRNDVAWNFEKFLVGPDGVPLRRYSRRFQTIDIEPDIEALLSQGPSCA
Chain of Calcium and integrin-binding protein 1 (Homo sapiens) (Q99828 whole entry, looked up): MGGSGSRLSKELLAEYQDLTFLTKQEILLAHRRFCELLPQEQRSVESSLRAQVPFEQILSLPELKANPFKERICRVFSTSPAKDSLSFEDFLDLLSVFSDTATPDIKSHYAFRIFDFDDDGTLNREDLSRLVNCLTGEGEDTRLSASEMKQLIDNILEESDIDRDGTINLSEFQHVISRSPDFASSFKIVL

`CCC(C)/C=C(C)/C=C/C1=CC2=C(Cl)C(=O)C(C)(OC(C)=O)C(=O)C2=CO1` (stereo not drawn): the Potency entry (in assay [1]; in [2]; in assay [3]; in assay [4]; in assay [7]; with C33A) was “inactive” each time. Besides, the Potency result with CASKI, with Es-2, with Hek293T, in the assay on OV90, in the assay on PA-1 and with Tov-21-G was “inactive” each time. Also, in the assay with Tov112D, the Potency result is “inactive”. In [5], the compound was classed as inactive. Also, the Potency in [6] is 1310 nM (active). For the same compound, the max response is -20% with CRL-7250, -69.1% in the assay on HEK293, -66.3% in the assay on HaCat and -56.4% in the assay with NIH3T3.

`c1cncc(OC[C@@H]2CCN2)c1`: the Potency result in [8], in assay [1], in [2], in [3], in assay [4] and in [6] was “inactive” each time. For the same compound, the Potency result (in [7]; with C33A; in the assay on CASKI; in the assay with Es-2; in the assay on Hek293T; in the assay on OV90) was “inactive” throughout. The Potency result in the assay on PA-1, with Tov-21-G and in the assay with Tov112D was “inactive” throughout. Also, the result in assay [5] was inactive. Further, the max response in the assay on CRL-7250 was 0.617%; with HEK293, 1.76%; in the assay with HaCat, 0.624%; in the assay with NIH3T3, -2.03%.

For the compound `O=C1N[C@@H](Cc2ccccc2)CN2CCCC[C@@H]12`, the Potency entry in assay [8], in assay [1], in assay [2], in assay [3], in assay [4] and in [6] was “inactive” each time. Moreover, the Potency result (in assay [7]; in the assay on C33A; in the assay with CASKI; with Es-2; in the assay with Hek293T; in the assay on OV90) was “inactive” throughout. The Potency entry in the assay on PA-1, with Tov-21-G and in the assay on Tov112D was “inactive” each time. Moreover, the result (in [5]; in the assay with HaCat) was inactive. The max response with CRL-7250 is -11.6%; in the assay on HEK293, -0.0326%; in the assay with NIH3T3 it was 1.01%.

Turning to `CC1CCCC(O)CC(=O)Cc2cc(O)cc(O)c2C(=O)O1` (stereo not drawn), the Potency result in assay [8], in assay [1], in assay [2], in [3], in assay [4] and in assay [7] was “inactive” each time. Also, the Potency entry in the assay on C33A, in the assay on CASKI, in the assay on Es-2, with Hek293T, in the assay on OV90 and in the assay with PA-1 was “inactive” each time. The Potency entry in the assay with Tov-21-G and in the assay on Tov112D was “inactive” each time. Also, the compound was called inactive (in [5]; with HaCat). In addition, the max response was -9.43% in the assay on CRL-7250, 4.64% in the assay with HEK293 and 2.95% in the assay on NIH3T3.

For the compound `CN1C2CCC1CC(OC(=O)N1Cc3ccccc3NC1=O)C2` (stereo not drawn), the Potency result in assay [8], in assay [1], in assay [2], in [3], in assay [4] and in assay [6] was “inactive” in each case. The Potency entry (in assay [7]; in the assay with C33A; in the assay on CASKI; in the assay on Es-2; in the assay with Hek293T; with OV90) was “inactive” each time. In addition, the Potency result with PA-1, with Tov-21-G and in the assay on Tov112D was “inactive” each time. In addition, the result (in [5]; in the assay with CRL-7250) was inactive. For the same compound, the max response was 0.771% in the assay on HEK293, 2.89% in the assay on HaCat and -1.26% in the assay with NIH3T3.

The values are drawn from PubChem BioAssay (NCATS).
